In PubChem BioAssay (NCATS):
Several values for one entry are separate records, joined by “and”; a condition that tells them apart may be missing. Equal entries are not always repeated. Inconclusive results are not listed. The source holds several records for some structures; these can differ, active in one and inactive in another. Activity calls are given as the source filed them. Unless noted, calls follow the shape of the dose curve; as a rule, active = well fitted curve in the direction sought with a large enough effect; inconclusive = small, poorly fitted or top-dose-only effect, or another doubt; inactive = no such curve, though single readings can be large; an effect the other way counts as inactive or inconclusive.

How the values were obtained:
[1] = S16 Schwann cell PMP22 intronic element beta-lactamase assay (AID 624044; calls by dose curve; also: nearly all actives have a fitted effect of over 15% in size)
How it was run: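 Rat S16 Schwann cells with beta-Lac driven by a PMP22 intronic element, compound-treated 24 h at 37 °C. LiveBLAzer FRET B/G read: 460 nm normalized to potassium clavulanate vs DMSO; 535 nm FRET as viability; concentration-effect curves classified.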

7G8 = assay: qHTS profiling for inhibitors of Plasmodium falciparum proliferation (AID 504749); also: nearly all actives have a fitted effect of over 60% in size; details: P. falciparum in erythrocytes, SYBR Green DNA, 72 h; series mostly up to 12.8 µM
How it was run: (§1)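 Parasite proliferation within erythrocytes, 72 h exposure. Endpoint: SYBR Green I fluorescence after overnight lysis at room temperature. Controls: 0.29 uM artemisinin, DMSO.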

ATS95 = assay: as above; details: P. falciparum in erythrocytes, SYBR Green DNA, 72 h; series mostly up to 12.8 µM
How it was run: as §1

CP191 = assay: as above; details: P. falciparum in erythrocytes, SYBR Green DNA, 72 h; series mostly up to 12.8 µM
How it was run: as §1

CP192 = assay: as above; details: P. falciparum in erythrocytes, SYBR Green DNA, 72 h; series mostly up to 28.7 µM
How it was run: as §1

CP215 = assay: as above; details: P. falciparum in erythrocytes, SYBR Green DNA, 72 h; series mostly up to 28.7 µM
How it was run: as §1

CP260 = assay: as above; details: P. falciparum in erythrocytes, SYBR Green DNA, 72 h; series mostly up to 12.8 µM
How it was run: as §1

CP266 = assay: as above; details: P. falciparum in erythrocytes, SYBR Green DNA, 72 h; series mostly up to 28.7 µM
How it was run: as §1

CP269 = assay: as above; details: P. falciparum in erythrocytes, SYBR Green DNA, 72 h; series mostly up to 12.8 µM
How it was run: as §1

CP315 = assay: as above; details: P. falciparum in erythrocytes, SYBR Green DNA, 72 h; series mostly up to 12.8 µM
How it was run: as §1

DIV14 = assay: as above; details: P. falciparum in erythrocytes, SYBR Green DNA, 72 h; series mostly up to 12.8 µM
How it was run: as §1

DIV17 = assay: as above; details: P. falciparum in erythrocytes, SYBR Green DNA, 72 h; series mostly up to 12.8 µM
How it was run: as §1

GB4 = assay: as above; details: P. falciparum in erythrocytes, SYBR Green DNA, 72 h; series mostly up to 12.8 µM
How it was run: as §1

ICS = assay: as above; details: P. falciparum in erythrocytes, SYBR Green DNA, 72 h; series mostly up to 12.8 µM
How it was run: as §1

N140 = assay: as above; details: P. falciparum in erythrocytes, SYBR Green DNA, 72 h; series mostly up to 12.8 µM
How it was run: as §1

P94_40 = assay: as above; details: P. falciparum in erythrocytes, SYBR Green DNA, 72 h; series mostly up to 12.8 µM
How it was run: as §1

W2 = assay: as above; details: P. falciparum in erythrocytes, SYBR Green DNA, 72 h; series mostly up to 12.8 µM
How it was run: as §1

[2] = target: Cytochrome P450 3A4 (Homo sapiens) (UniProt P08684); assay: qHTS Assay for Inhibitors and Substrates of Cytochrome P450 3A4 (AID 884); also: nearly all actives have a fitted effect of over 50% in size; also: potency is read from the fitted curve at half-maximal effect
How it was run: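 20 nM human CYP3A4 with 25 uM Luciferin-PPXE (at KM) in 200 mM KPO4, preincubated 10 min with compound; NADPH regeneration started a 60 min RT reaction. Luciferin detected by luminescence, normalized to 57 uM ketoconazole as full inhibition.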

[3] = Confirmation and Secondary Assay for Modulators of Hemoglobin Beta Chain Splicing at IVS2 654 locus (AID 910);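 also: per-well total GFP intensity by laser scanning cytometry after 2-day treatment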
How it was run: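 HeLa cells stably carrying EGFP interrupted by mutant beta-globin IVS2-654 intron (CMV-driven) were treated with compound for 2 days at 37C; corrected splicing was scored as total peak GFP intensity per well (488 nm excitation, 500-520 nm emission).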

[4] = Confirmation and Secondary Assay for Modulators of Hemoglobin Beta Chain Splicing at IVS2 705 locus (AID 930);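 also: HeLa cells stably expressing the EGFP-705 splicing reporter; GFP fluorescence per well restored by corrected splicing of the IVS2-705 intron in EGFP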
How it was run: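 Assay measures total GFP intensity per well in HeLa EGFP-705 cells after 2 days with compound; mis-splicing normally truncates EGFP, so fluorescence indicates corrected splicing.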

Measured: Potency

Sequence of Cytochrome P450 3A4 (Homo sapiens) (P08684 whole entry, looked up): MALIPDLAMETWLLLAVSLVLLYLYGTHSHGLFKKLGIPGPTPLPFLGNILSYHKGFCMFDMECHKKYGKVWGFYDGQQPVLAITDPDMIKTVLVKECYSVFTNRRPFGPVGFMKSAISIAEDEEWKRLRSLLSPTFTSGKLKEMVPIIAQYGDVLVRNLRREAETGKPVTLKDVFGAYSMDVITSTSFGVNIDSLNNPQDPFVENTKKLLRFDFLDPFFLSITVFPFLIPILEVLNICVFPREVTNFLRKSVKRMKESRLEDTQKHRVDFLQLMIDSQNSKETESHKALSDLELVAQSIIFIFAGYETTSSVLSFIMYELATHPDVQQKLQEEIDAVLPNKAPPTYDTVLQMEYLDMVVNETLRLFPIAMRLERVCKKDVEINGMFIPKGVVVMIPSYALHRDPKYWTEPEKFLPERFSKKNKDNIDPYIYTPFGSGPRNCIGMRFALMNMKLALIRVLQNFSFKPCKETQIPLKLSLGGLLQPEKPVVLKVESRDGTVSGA

COc1c(O)cc2c(c1O)[C@@H]1O[C@@H](CO)[C@@H](O)[C@@H](O)[C@@H]1OC2=O
not listed: [2] | [3] | [4]
inactive: all other assays above

CC[C@H](NC(C)C)[C@H](O)c1ccc(O)c(O)c1
inactive: [1] | ATS95 | CP191 | CP192 | CP215 | CP266 | CP269 | CP315 | N140 | P94_40

CC(=O)O[C@@H](C)C[N+](C)(C)C
not listed: ATS95 | CP215 | P94_40 | [2] | [3] | [4]
inactive: all other assays above

C[C@H](NCCc1ccc(O)cc1)[C@@H](O)c1ccc(O)cc1
not listed: CP260 | [2] | [3] | [4]
inactive: all other assays above

CC(=O)O[C@]1(C(C)=O)CC[C@@H]2[C@@H]3C=C(Cl)C4=CC(=O)[C@H]5C[C@@H]5[C@]4(C)[C@H]3CC[C@]21C
inactive: [2]

CCN[C@@H]1C[C@H](C)S(=O)(=O)c2sc(S(N)(=O)=O)cc21
not listed: [2] | [3] | [4]
inactive: all other assays above

CC(=O)Nc1c(I)c(C(=O)N[C@H]2[C@@H](O)[C@H](O)[C@H](CO)O[C@@H]2O)c(I)c(N(C)C(C)=O)c1I
not listed: [2] | [3] | [4]
inactive: all other assays above

C[n+]1ccccc1/C=N\O
not listed: [2] | [3] | [4]
inactive: all other assays above

C[C@@H](CN(C)C)CN1c2ccccc2CCc2ccccc21
inactive: [1] | ATS95 | CP192 | CP260 | CP266 | CP315

CC1(C)O[C@@H]2C[C@H]3[C@H]4C[C@H](F)C5=CC(=O)C=C[C@@]5(C)[C@@H]4[C@H](O)C[C@]3(C)[C@]2(C(=O)CO)O1
not listed: [2] | [3] | [4]
inactive: all other assays above

O=C(O)/C=C\c1ccc(Cn2ccnc2)cc1
not listed: CP266 | CP269 | [2] | [3] | [4]
inactive: all other assays above

CO/N=C(/C(=O)NC1C(=O)N2C(C(=O)O)=C(CSc3nc(=O)c(O)nn3C)CSC12)c1csc(N)n1 (stereo not given)
not listed: [1] | DIV14 | W2 | [2]
inactive: all other assays above

CC1CC2C3CCC4=CC(=O)C=C[C@@]4(C)[C@]3(F)C(O)C[C@]2(C)[C@]1(O)C(=O)CO (stereo not given in full)
inactive: [3] | [4]

COc1ccc(C[C@@H]2c3cc(OC)c(OC)cc3CC[N@+]2(C)CCC(=O)OCCCCCOC(=O)CC[N@@+]2(C)CCc3cc(OC)c(OC)cc3[C@H]2Cc2ccc(OC)c(OC)c2)cc1OC
not listed: CP192 | [2] | [3] | [4]
inactive: all other assays above

CN1CCN(c2nc(-c3cccc(NS(C)(=O)=O)c3)nc3ccccc23)CC1
inactive: [3] | [4]

COC(=O)C1OC(=O)C2OC23[C@]2(C)C(O)CC4C(C)(C)C(OC(C)=O)CC(OC(C)=O)[C@@]4(C)C2CC[C@@]13C (stereo not given in full)
inactive: [3] | [4]
active: [2] 251 nM and 794 nM

Nc1ccccc1C(=O)CC(N)C(=O)O (stereo not given)
inactive: [2] | [3] | [4]

C[N+]1(C)CCC[C@@H](OC(=O)C(O)(c2ccccc2)c2ccccc2)C1
not listed: CP192 | CP215 | CP315 | [2] | [3] | [4]
inactive: all other assays above

CN(C)CCOC(c1ccccc1)c1ccccc1 (tested in a mixture with another compound)
inactive: [4]

N=c1ccn2c(n1)OC1C(O)C(CO)OC12 (stereo not given)
inactive: [2] | [3]

C1CCN2C[C@H]3C[C@H](CN4CCCCC34)C2C1 (stereo not given in full)
inactive: [3] | [4]

O=c1[nH]cnc2c1ncn2C1OC(CO)C(O)C1O (stereo not given)
not listed: CP192 | CP315 | N140
inactive: all other assays above

CN[C@@H]1[C@H](O[C@@H]2O[C@H](CO)[C@@H](N)[C@H](O)[C@@H]2O)O[C@H]2C[C@@H](N)[C@@H](O[C@H]3[C@@H](O)[C@H](O)[C@H](N)C[C@@H]3N)O[C@H]2[C@H]1O
not listed: [1] | CP192 | [2] | [3] | [4]
inactive: all other assays above

CCN1CCC[C@@H]1CNC(=O)c1cc(S(N)(=O)=O)ccc1OC
inactive: [2]

CC1(C)S[C@@H]2[C@H](NC(=O)[C@H](C(=O)O)c3ccsc3)C(=O)N2[C@H]1C(=O)O
not listed: CP260 | [2] | [3] | [4]
inactive: all other assays above

C[C@@](N)(Cc1ccc(O)cc1)C(=O)O
inactive: [2] | [3] | [4]

Cn1c(=O)c2c(ncn2C[C@@H](O)CO)n(C)c1=O
not listed: CP191 | [2] | [3] | [4]
inactive: all other assays above

COc1cc(C)c2c(c1C=O)Oc1c(c(C)c(O)c3c1C(O)OC3=O)OC2=O (stereo not given)
inactive: [3] | [4]
active: [2] 12.6 µM

CC(=O)NCCNc1nc(-c2ccc(N(C)C)cc2)nc2ccccc12
inactive: [4]

CN[C@@H](CC(C)C)C(=O)N[C@@H]1C(=O)N[C@H](CC(N)=O)C(=O)N[C@@H]2C(=O)N[C@H]3C(=O)N[C@H](C(=O)N[C@H](C(=O)O)c4cc(O)cc(O)c4-c4cc3ccc4O)[C@H](O)c3ccc(c(Cl)c3)Oc3cc2cc(c3O[C@H]2O[C@@H](CO)[C@@H](O)[C@@H](O)[C@@H]2O[C@@H]2C[C@](C)(N)[C@H](O)[C@H](C)O2)Oc2ccc(cc2Cl)[C@@H]1O
not listed: [1] | [2] | [3] | [4]
inactive: all other assays above

CCCN[C@@H](C)C(=O)Nc1ccccc1C
not listed: CP266 | [2] | [3] | [4]
inactive: all other assays above

CC(=O)Oc1cc(OC(C)=O)c2c(c1)OC(c1ccc(OC(C)=O)c(OC(C)=O)c1)C(OC(C)=O)C2 (stereo not given)
inactive: [3] | [4]
active: [2] 31.6 µM

CNc1nc(-c2ccccc2OC)nc2ccccc12
inactive: [3]

CNc1nc(-c2ccccc2C(F)(F)F)nc2ccccc12
inactive: [3]

CC(=O)Oc1c(C)c(C)c2c(c1C)CCC(C)(CCCC(C)CCCC(C)CCCC(C)C)O2 (stereo not given)
inactive: [2] | [3] | [4]

C=C1C2CC[C@@]3(C)C(c4ccoc4)OC(=O)C[C@@]13OC1CC(O)C(C)(C)C(CC(=O)OC)[C@@]12C (stereo not given in full)
inactive: [3] | [4]
active: [2] 12.6 µM and 7.94 µM

CCN1C(=O)N[C@@H](c2ccccc2)C1=O
not listed: ATS95 | [2] | [3] | [4]
inactive: all other assays above

C/C=C\C(=O)N(CC)c1ccccc1C
not listed: CP192 | [3] | [4]
inactive: all other assays above

CC1(C)Oc2ccc(C#N)cc2[C@H](N2CCCC2=O)[C@H]1O
not listed: [1] | CP260 | [2] | [3] | [4]
inactive: all other assays above

CC(CCC(=O)O)C1CCC2C3C(O)C[C@@H]4CC(O)CC[C@@]4(C)C3CC[C@@]12C (stereo not given in full)
inactive: [3]

Cc1cccc(CNc2ncncc2-c2ccccc2Cl)c1
active: [2] 0.199 µM

COc1ccccc1CCn1c(=O)c(-c2cn(C)c3ccccc23)nc2cncnc21
active: [2] 2.51 µM

O=c1c(O)c(-c2ccc(O)cc2)oc2ccccc12
inactive: [3] | [4]
active: [2] 12.6 µM

COc1cc(C)c(C(=O)Oc2cc(C)c(C(=O)O)c(O)c2C)c(OC)c1C
inactive: [3] | [4]

COc1cccc(-c2cc(NCCc3c[nH]c4ccc(OC)cc34)ncn2)c1
active: [2] 7.94 µM

O=C(c1cccc(F)c1)N1CCC[C@@]2(CCN(Cc3ccncc3)C2)C1
active: [2] 3.16 µM

Nc1ncnc2c1ncn2C1OC(CO)C(O)C1O (stereo not given)
inactive: [4]

CC(=O)OC1CC[C@]2(C)C(CC(OC(C)=O)[C@@]3(C)C4=CC(=O)OC(c5ccoc5)[C@]4(C)CCC23)C1(C)C (stereo not given in full)
inactive and 2.51 µM (active): [2]
inactive: [3] | [4]

Nc1ccn(C2OC(CO)C(O)C2O)c(=O)n1 (stereo not given)
inactive: [3] | [4]

CN(C)C(=O)c1ccc(-c2cncnc2NCc2cccs2)cc1
active: [2] 3.16 µM
inactive: [3] | [4]
